# Sampled rows, rich in hits. Any-hit rate of the full collection: about 2.3%.
# Mcl1 Bid PPI: Mcl-1/Bid interaction inhibition; Q07820; TR-FRET Mcl-1/Bid-Dy647 peptide binding, 1536-well; inhibition, % at 21.7 µM; 220,000 tested, 0.97% active;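 active = compounds that cut the binding signal by more than half at the single screening dose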;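 note: His-tagged Mcl-1 with europium anti-His antibody binding Bid BH3 peptide; 0% = Mcl-1 plus peptide wells and 100% = peptide-only wells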
# Target sequence (Q07820 whole entry, looked up): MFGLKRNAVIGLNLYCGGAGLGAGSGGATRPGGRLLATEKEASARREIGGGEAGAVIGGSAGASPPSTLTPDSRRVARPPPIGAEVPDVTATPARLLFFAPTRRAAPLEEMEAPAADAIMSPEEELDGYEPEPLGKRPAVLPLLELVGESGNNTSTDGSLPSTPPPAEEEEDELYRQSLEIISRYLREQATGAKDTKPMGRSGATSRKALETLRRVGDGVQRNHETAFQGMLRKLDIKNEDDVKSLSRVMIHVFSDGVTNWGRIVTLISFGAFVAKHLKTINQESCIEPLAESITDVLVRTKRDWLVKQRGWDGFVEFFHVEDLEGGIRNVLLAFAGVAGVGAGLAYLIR
# Bcl-xL primary: inhibitors of human Bcl-xL. Q07817. GST-Bcl-xL / FITC-Bim BH3 peptide fluorescence polarization. inhibition, % at 10.9 µM. 320,000 tested, 0.7% active;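 active = inhibition above the mean of all tested compounds plus 3 SD, cutoff set per campaign, cut at about 30% in these data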;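 note: 0% = DMSO wells and 100% = unlabeled Bim-BH3 peptide competitor; inhibitors lower millipolarization by displacing the labeled peptide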
# Target sequence (Q07817 whole entry, looked up): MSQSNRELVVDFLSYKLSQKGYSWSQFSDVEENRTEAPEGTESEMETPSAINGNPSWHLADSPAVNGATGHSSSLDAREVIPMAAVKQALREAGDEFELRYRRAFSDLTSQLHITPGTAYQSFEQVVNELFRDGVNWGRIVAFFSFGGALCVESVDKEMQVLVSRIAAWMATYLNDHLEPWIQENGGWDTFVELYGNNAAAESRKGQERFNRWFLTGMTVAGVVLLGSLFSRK
# Bim-Mcl-1: disrupts Bim peptide binding to human Mcl-1 | 190,000 tested, 0.1% active | inhibition, % at 10 µM | AID 1009 | Bead-based flow cytometry, Bim peptide-Mcl-1 binding; in the data active = inhibition above about 40%;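 note: 0% = no compound tracer wells and 100% = peptide blocker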
# Mcl1-Noxa inh: disrupts binding of human Mcl-1 to Noxa peptide | TR-FRET Mcl-1/Noxa peptide binding, 2 h | 220,000 tested, 1.5% active | inhibition, % at 21.7 µM;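 active = compounds that cut the protein-peptide binding signal by more than 50% relative to plate controls in a single-dose test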;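 note: His-tagged Mcl-1 with rhodamine Noxa BH3 peptide and terbium anti-His antibody; 0% = Mcl-1 plus Noxa peptide wells and 100% = peptide-only wells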
# MCL1-BIM inh: inhibitors of human MCL1 binding to BIM-BH3 peptide; 320,000 tested, 0.68% active; inhibition, % at 10.9 µM; Q07820; GST-MCL1 / FITC-Bim-BH3 fluorescence polarization;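 active = inhibition above the mean inhibition of all tested compounds plus 3 SD, set per campaign, cut at about 40% in these data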;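 note: 0% = DMSO wells and 100% = unlabeled Bim-BH3 peptide control; higher means more loss of mP so more displacement of Bim peptide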
# GLD-1 TGE inh: GLD-1-TGE RNA interaction inhibition (C. elegans); Q17339; purified GLD-1 + fluorescein TGE RNA, fluorescence polarization; inhibition, % at 5.96 µM; 320,000 tested, 0.44% active;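 active = percent inhibition above a per-plate cutoff, the plate mean of test compounds plus 3 SD, cut at about 30% in these data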;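 note: 0% = DMSO wells with GLD-1 and probe and 100% = wells lacking GLD-1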
# * marks the source's active call; other numbers are inactive results; · = no result shown.
SMILES,Mcl1 Bid PPI,Bcl-xL primary,Bim-Mcl-1,Mcl1-Noxa inh,MCL1-BIM inh,GLD-1 TGE inh
O=C(CSCc1ccccc1)NCCCN1CCOCC1,98*,4,0,7,4,2
O=C(Nc1ccc2nc3ccccc3nc2c1)c1ccc(Br)cc1,13,30,0,45,24,5
COc1cccc(OC)c1OCCCCCCN1CCN(C)CC1,·,2,·,·,4,1
CC(=O)c1ccc(-n2c(CCC(=O)O)ccc2-c2cccs2)cc1,-28,5,-4,69*,5,-6
O=[N+]([O-])c1cccc(S(=O)(=O)Nc2ccc(S(=O)(=O)N3CCCC3)cc2)c1,·,-3,·,·,-5,3
CCN1CCN(c2nc(-c3cccnc3)nc3ccccc23)CC1,39,7,13,66*,4,0
CCOc1ccc(/C=N/n2cc(-c3ccccc3)[nH]c2=S)cc1,-19,5,-9,53*,-8,2
CC1CCCC(C)N1C(=O)COC(=O)CNC(=O)c1sc2ccccc2c1Cl (stereo not given),·,-3,·,·,-4,-5
N=C1/C(=C/c2cccn2-c2ccc([N+](=O)[O-])cc2)C(=O)N=C2SC=CN12,-63,4,-7,61*,21,3
CC(Oc1ccccc1F)C(=O)NCCN1CCCCC1 (stereo not given),59*,9,2,-4,2,4
CC(NCc1ccc(F)cc1)C(=O)Nc1cc(S(=O)(=O)N2CCCCC2)ccc1Cl (stereo not given),-9,0,0,4,1,3
Cc1cc(N2C(=O)C=CC2=O)c([N+](=O)[O-])cc1C,57*,10,-12,50,20,4
O=C(Cn1c(-c2ccccc2)noc1=O)N1CCC(Cc2ccccc2)CC1,10,0,40*,15,2,9
COc1ccc(CC(NC(C)=O)C(=O)NC2CCN(c3nnnn3-c3ccccc3)CC2)cc1OC (stereo not given),-11,11,-3,6,3,11
Cc1nc(NC(=O)c2ccco2)sc1-c1csc(Nc2ccc(Cl)cc2Cl)n1,87*,2,10,100*,1,-8
CS(=O)(=O)Nc1ccc(C(=O)NCCc2ccccc2)cc1,-15,145*,-1,6,6,-5
COc1ccc(OC)c(-c2cc(C(=O)N/N=C/c3ccc(F)cc3)c3ccccc3n2)c1,·,9,·,·,5,-2
O=C(NNC(=S)NC(=O)c1sc2ccccc2c1Cl)c1ccc(Cl)cc1,40,13,-4,53*,28,-7
O=Cc1ccc(C(=O)OCC(=O)NCCC2=CCCCC2)cc1,·,8,·,·,-1,7
CCN1CCc2c(OCc3ccc(C(=O)OC)o3)cccc2C1=O,92*,5,-1,14,3,1
CN(C)c1ccc(NC(=O)/C=C/c2ccccc2Cl)cc1,-17,-1,-3,77*,14,3
S=c1[nH]c(-c2ccccc2)cn1/N=C/c1ccncc1,-24,1,·,27,5,7
CCN1CCN(CCC(=O)Nc2cccc(C)c2)CC1,·,32*,·,·,0,1
O=C1c2ccccc2C(=O)C1c1ccnc2ccccc12,14,1,2,31,-6,-8
O=C(CSc1ccc2ccccc2c1)N1CCN(c2ccc(O)cc2)CC1,-38,8,·,60*,2,5
SMILES,Mcl1 Bid PPI,Bcl-xL primary,Bim-Mcl-1,Mcl1-Noxa inh,MCL1-BIM inh,GLD-1 TGE inh
CCc1cc(C(=O)O)c(NC(=O)c2cc(OC)c(OC)c(OC)c2)s1,-22,4,1,10,4,2
CCn1cc(C(=O)NCC(C)C)c(=O)c2cc(F)c(N3CCN(C)CC3)cc21,-13,2,·,1,0,6
COc1cccc2c(=O)c(C/C=C(/C)Cl)c(C)[nH]c12,92*,2,0,11,-1,0
CCOC(=O)Cc1csc(NC(=O)COc2cc(C)cc(C)c2)n1,-21,5,-4,-21,-2,2
Nc1nonc1N/N=C\c1ccccc1,-2,1,·,-12,1,3
COc1cc(C=C(c2nc3ccccc3s2)c2nc3ccccc3s2)ccc1O,-4,41*,-1,24,43*,-7
CCOC(=O)c1ccc(N/N=C/c2cc(Br)cc([N+](=O)[O-])c2O)cc1,-6,3,1,61*,3,-3
CN1CCN(CC(=O)NC2CCCCC2)CC1,54*,-2,-1,12,1,5
O=C(NC1CCCCCCC1)c1ccc(Br)cc1,·,68*,·,·,52*,28
Cc1sc(NC(=O)CSc2nnc(-c3ccc(F)cc3)o2)c(C#N)c1C,59*,1,0,12,2,-5
CCOC(=O)COn1c(=O)c(-c2ccc(OC)cc2)[n+]([O-])c2ccccc21,·,4,·,·,-1,2
O=C(CCSc1nnc(-c2ccco2)o1)N1CCOCC1,-9,-2,-25,3,-1,6
Cc1csc(NC(=O)CSc2nc3sc(C)c(C)c3c(=O)[nH]2)n1,63*,-3,-4,-118,-10,-8
Cc1cc(C)n2nc(C(=O)Nc3ccc4c(c3)OCO4)nc2n1,-41,13,0,54*,8,4
NC(=O)c1c(N)sc2c1CCC2,-16,·,-4,-1,·,·
CC(O)[C@H]1CNCCN1CC1(c2ccccc2)CC1 (stereo not given in full),·,-4,·,·,7,2
COc1ccc(NC(=O)COC(=O)c2cc3c(s2)CCC3)cc1,·,0,·,·,13,-5
Nc1c2c(nc3ccc(Br)cc13)N(C1CCCCC1)CC2,6,1,0,68*,-16,-2
Cc1ccc(C(=O)NNC(=O)CSc2nnc3c(n2)[nH]c2ccc(F)cc23)cc1,80*,13,8,53*,11,11
C=CCn1c(SCC(=O)c2[nH]c(C)c(C(C)=O)c2C)nnc1-c1ccncc1,5,-1,-1,8,-4,-1
COc1ccc(C(=O)Oc2ccc(/C=N/NC(=O)c3ccccc3OC)cc2[N+](=O)[O-])cc1,31,-2,-2,37,-2,3
CN1CCN(CCCCOc2ccccc2C=O)CC1,56*,2,-3,14,1,-6
Cc1csc(NC(=O)c2ccc(COc3ccccc3)o2)n1,·,9,·,·,5,0
CN(c1ncc(C(F)(F)F)cc1Cl)N1C(=O)c2cccc([N+](=O)[O-])c2C1=O,-3,5,1,-1,-2,8
Nc1c2c(nc3ccc(Br)cc13)N(c1ccccc1)CC2,9,-1,3,25,-6,3

# Compound activity as filed in PubChem BioAssay.
